# Measurements as given in PubChem BioAssay AID1159580 (chemical genetic matrix, 2015).
# “And” between values parts separate entries of the source, which are not always exact repeats. Equal values may be shown once. In all, about 5,500 compounds went through this assay and about 2,000 (36%) were called active. Inconclusive results (about 18%) are left out. The list shows a part of the results. Values without a mark were called inactive. No stated cut-off is given here; in the data, active means normalized growth mostly below about 0.91 (no sharp cut-off); inconclusive means no clear call, values can overlap the other calls; inactive means mostly above about 0.92.
# Test: chemical genetic growth profiling, strain panel (AID 1159580);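 further: tested at 20 µM; growth read once vehicle control cultures reached saturation at 30 °C; 1 = growth at the plate median or of vehicle wells; lower values mean less growth of the strain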
# Conditions: S. cerevisiae deletion strains, growth OD
smiles,measurement,setting,value
CC(COc1ccccc1)N(CCCl)Cc1ccccc1 (stereo not given),normalized growth,"locus YAL013W, strain DEP1, active compounds read low",1.01
same,normalized growth,"locus YAL021C, strain ccr4, active compounds read low",0.96
same,normalized growth,"locus YAL026C, strain drs2, active compounds read low",0.936
same,normalized growth,"locus YAL030W, strain snc1, active compounds read low",0.974
same,normalized growth,"locus YAL040C, strain CLN3, active compounds read low",1.09
same,normalized growth,"locus YBL061C, strain skt5, active compounds read low",0.978
same,normalized growth,"locus YBR009C, strain hhf1, active compounds read low",0.99
same,normalized growth,"locus YBR021W, strain FUR4, active compounds read low",1.02
same,normalized growth,"locus YBR023C, strain chs3, active compounds read low",0.97
same,normalized growth,"locus YBR171W, strain sec66, active compounds read low",0.984
same,normalized growth,"locus YBR229C, strain ROT2, active compounds read low",1
same,normalized growth,"locus YBR231C, strain swc5, active compounds read low",1.01
same,normalized growth,"locus YBR279W, strain paf1, active compounds read low",0.961
same,normalized growth,"locus YCL011C, strain gbp2, active compounds read low",0.895 (active)
same,normalized growth,"locus YCL016C, strain dcc1, active compounds read low",0.947
same,normalized growth,"locus YCL029C, strain bik1, active compounds read low",1.03
same,normalized growth,"locus YCL061C, strain MRC1 (second series), active compounds read low",0.956
same,normalized growth,"locus YCL061C, strain MRC1, active compounds read low",0.964
same,normalized growth,"locus YCL069W, strain vba3, active compounds read low",0.995
same,normalized growth,"locus YCR088W, strain abp1, active compounds read low",0.986
same,normalized growth,"locus YDL005C, strain med2, active compounds read low",0.972
same,normalized growth,"locus YDL035C, strain GPR1, active compounds read low",0.997
same,normalized growth,"locus YDL040C, strain nat1, active compounds read low",0.983
same,normalized growth,"locus YDL074C, strain BRE1, active compounds read low",1.02
same,normalized growth,"locus YDL101C, strain DUN1, active compounds read low",1.01
same,normalized growth,"locus YDL134C, strain PPH21, active compounds read low",1.01
same,normalized growth,"locus YDL185W, strain tfp1, active compounds read low",1.01
same,normalized growth,"locus YDL192W, strain arf1, active compounds read low",1.01
same,normalized growth,"locus YDR001C, strain nth1, active compounds read low",0.985
same,normalized growth,"locus YDR069C, strain doa4, active compounds read low",0.965
same,normalized growth,"locus YDR101C, strain arx1, active compounds read low",1.01
same,normalized growth,"locus YDR137W, strain rgp1, active compounds read low",0.853
same,normalized growth,"locus YDR150W, strain NUM1, active compounds read low",1.01 and 0.963
same,normalized growth,"locus YDR159W, strain sac3, active compounds read low",0.978
same,normalized growth,"locus YDR162C, strain NBP2, active compounds read low",0.998
same,normalized growth,"locus YDR195W, strain ref2",1.03
same,normalized growth,"locus YDR297W, strain sur2, active compounds read low",0.995
same,normalized growth,"locus YDR318W, strain mcm21, active compounds read low",1.01
same,normalized growth,"locus YDR334W, strain swr1, active compounds read low",0.969
same,normalized growth,"locus YDR335W, strain msn5, active compounds read low",0.974
same,normalized growth,"locus YDR363W, strain ESC2, active compounds read low",0.905
same,normalized growth,"locus YDR388W, active compounds read low",1.02
same,normalized growth,"locus YDR392W, strain spt3, active compounds read low",0.742
same,normalized growth,"locus YDR502C, strain sam2, active compounds read low",0.999
same,normalized growth,"locus YEL003W, strain gim4, active compounds read low",0.991
same,normalized growth,"locus YEL037C, strain rad23, active compounds read low",0.978
same,normalized growth,"locus YEL061C, strain CIN8 (second series), active compounds read low",0.971
same,normalized growth,"locus YEL061C, strain CIN8, active compounds read low",1.01
same,normalized growth,"locus YER002W, strain NOP16, active compounds read low",1.02
same,normalized growth,"locus YER015W, strain faa2, active compounds read low",0.993
same,normalized growth,"locus YER016W, strain bim1, active compounds read low",0.983
same,normalized growth,"locus YER110C, active compounds read low",1.01
same,normalized growth,"locus YER111C, strain swi4, active compounds read low",0.995
same,normalized growth,"locus YER155C, strain BEM2 (second series), active compounds read low",0.994
same,normalized growth,"locus YER155C, strain BEM2, active compounds read low",1.01
same,normalized growth,"locus YER167W, strain BCK2, active compounds read low",0.991
same,normalized growth,"locus YFR010W, strain ubp6, active compounds read low",0.986
same,normalized growth,"locus YGL078C, strain dbp3, active compounds read low",1.01
same,normalized growth,"locus YGL086W, strain mad1, active compounds read low",0.986
same,normalized growth,"locus YGL167C, strain pmr1, active compounds read low",1
same,normalized growth,"locus YGL173C, strain kem1, active compounds read low",1.01
same,normalized growth,"locus YGL227W, strain vid30, active compounds read low",0.973
same,normalized growth,"locus YGL240W, strain doc1, active compounds read low",1
same,normalized growth,"locus YGL248W, strain PDE1, active compounds read low",1.01
same,normalized growth,"locus YGL253W, strain hxk2, active compounds read low",0.921
same,normalized growth,"locus YGR078C, strain PAC10, active compounds read low",1.01
same,normalized growth,"locus YGR135W, strain pre9, active compounds read low",1.01
same,normalized growth,"locus YGR229C, strain SMI1, active compounds read low",0.999
same,normalized growth,"locus YGR252W, strain gcn5, active compounds read low",0.957
same,normalized growth,"locus YHR013C, strain ard1, active compounds read low",0.924
same,normalized growth,"locus YHR027C, strain rpn1, active compounds read low",0.991
same,normalized growth,"locus YHR030C, strain SLT2, active compounds read low",1.01 and 0.986
same,normalized growth,"locus YHR079C, strain IRE1 (second series), active compounds read low",1.02
same,normalized growth,"locus YHR079C, strain IRE1, active compounds read low",0.964
same,normalized growth,"locus YHR094C, strain hxt1, active compounds read low",1.02
same,normalized growth,"locus YHR129C, strain ARP1, active compounds read low",1.01
same,normalized growth,"locus YHR142W, strain chs7, active compounds read low",0.938
same,normalized growth,"locus YHR200W, strain rpn10, active compounds read low",1.01
same,normalized growth,"locus YIL066C, strain RNR3, active compounds read low",1.01
same,normalized growth,"locus YIL073C, strain SPO22, active compounds read low",1.05
same,normalized growth,"locus YIL125W, strain kgd1, active compounds read low",1.01
same,normalized growth,"locus YIR030C, strain dcg1, active compounds read low",1.02
same,normalized growth,"locus YJL092W, strain hpr5, active compounds read low",0.963
same,normalized growth,"locus YJL095W, strain BCK1 (second series), active compounds read low",0.958
same,normalized growth,"locus YJL095W, strain BCK1, active compounds read low",1 and 0.997
same,normalized growth,"locus YJL115W, strain asf1, active compounds read low",0.947
same,normalized growth,"locus YJL129C, strain trk1, active compounds read low",0.956
same,normalized growth,"locus YJL134W, strain LCB3, active compounds read low",1
same,normalized growth,"locus YJL154C, strain vps35, active compounds read low",0.982
same,normalized growth,"locus YJL164C, strain tpk1, active compounds read low",0.961
same,normalized growth,"locus YJL166W, strain qcr8, active compounds read low",0.974
same,normalized growth,"locus YJL168C, strain set2, active compounds read low",1.01
same,normalized growth,"locus YJL187C, strain SWE1 (second series), active compounds read low",1.03
same,normalized growth,"locus YJR043C, strain POL32, active compounds read low",1.02
same,normalized growth,"locus YJR066W, strain TOR1, active compounds read low",0.925
